Our source for the activity change, negative = inhibition, Potency and outcome values is PubChem BioAssay (NCATS).

“And” between values parts separate entries of the source, which are not always exact repeats. Identical values can stand only once. Inconclusive results are not listed. Entries that show only a call come without a potency. The source made the active and inactive calls. Calls come from the whole dose curve.

The test in a line: Primary qHTS to identify inhibitors of SARS-CoV-2 cell entry (AID 1645846). Note: nearly all actives have a fitted effect of over 45% in size. To be noted: SARS-CoV-2 pseudovirus cell entry assay, luminescence; activity change, negative = inhibition: at 57.1 µM (top of the series) unless noted; series mostly up to 57.1 µM. An excerpt:
Assay Provider: Wei Zheng, Ph.D.
National Center for Advancing Translational Sciences, National Institute of Health, Rockville, MD.
SARS-CoV-2 spike protein, within the viral envelope, mediates viral attachment and infection of host cells. The SARS-CoV-2 spike protein specifically binds to the host receptor ACE2 (Angiotensin-converting enzyme 2). This interaction promotes endocytosis of the viral particle, additional events lead to viral-host cell membrane fusion and release of the viral contents, allowing viral replication.
While SARS-CoV-2 requires BSL-3 facilities for live virus work, pseudotyped partices (PP) that incorporate SARS-CoV-2 spike proteins without replication elements could facilitate studies on viral entry mechanisms in a BSL-2 setting. This PP cell entry assay could also enable screening of small molecule compound libraries in BSL-2 setting to identify inhibitors of SARS-CoV-2 cell entry.
PROTOCOL TABLE (format as described by Inglese J, Shamu CE and Guy RK. 2007)
SEQUENCE No. (e.g., 1, 2, 3, etc.); […] (e.g., Cells, Incubation, Reagent, etc.); VALUE and DESCRIPTION.
1. Cells. Seed 1500 HEK293-ACE2 cells (Expi293F with stable expression of human ACE2) in 2 uL/well media (DMEM, 10% FBS, 1x L-glutamine, 1x Pen/Strep, 1 ug/ml puromycin) in white 1536-well assay plates (Greiner #782073).
2. Incubation. Incubate at 37C with 5% CO2 overnight (~16 h).
3. Compounds. Dispense 23 nL/well compounds in DMSO via pin transfer.
4. Incubation. Incubate for 1 hr at 37C 5% CO2.
5. Reagent. Dispense 2 uL/well of SARS-CoV-2-S pseudotyped particles. [a] PPs are produced with murine leukemia virus pseudotyping. [b] SARS-CoV-2-S is Wuhan-Hu-1 sequence (BEI #NR-52420) with C-terminal 19 amino acid truncation.
6. Centrifuge. […]
7. Incubation. Incubate at for 48 hr at 37C 5% CO2
8. Centrifuge. Remove supernatant with gentle centrifugation using a Blue Washer (BlueCat Bio).
9. Reagent. Dispense 4 uL/well of Bright-Glo Luciferase detection reagent (Promega #E2620).
10. Incubation. Incubate for 5 min at room temperature.
11. Detection. Read luminescence signal (Viewlux plate reader, PerkinElmer). Data was normalized with wells containing SARS-CoV-2-S PP as 100%, and wells containing bald PP (no fusion protein) as 0%.
On to `CCC[C@@H]1C[C@@H](C(=O)N[C@@H]([C@H]2O[C@H](SC)[C@H](O)[C@@H](O)[C@H]2O)[C@H](C)Cl)N(C)C1`, for which the activity change, negative = inhibition was -7.46%.

As for `C[C@H]1C[C@@H]2[C@H]([C@@H](O)C[C@@]3(C)[C@H]2CC[C@]3(O)C(=O)CO)[C@@]2(C)C=CC(=O)C=C12`, the Potency result is “inactive”.

`CCn1ccc(NS(=O)(=O)c2ccc(N)cc2)nc1=O`: the Potency result was “inactive”.

Take `O=[N+]([O-])c1cncn1CCN1CCOCC1`: the activity change, negative = inhibition was -6.13%.

`CC(C)Cn1cnc2c(N)nc3ccccc3c21`: the activity change, negative = inhibition was determined as 0.431% [at 27.1 µM] and the Potency result is “inactive”.

As to `OC[C@@H](O)[C@@H](O[C@@H]1O[C@H](CO)[C@H](O)[C@H](O)[C@H]1O)[C@H](O)[C@@H](O)CO`, the Potency entry is “inactive”.

For the compound `Nc1ccn(C[C@@H](CO)OCP(=O)(O)O)c(=O)n1`, the activity change, negative = inhibition is -18.8% [at 11.3 µM] and the outcome is “inactive [at 0.702 µM]”.

In the case of `CCOC(=O)C1=C[C@@H](OC(CC)CC)[C@H](NC(C)=O)[C@@H](N)C1`, the activity change, negative = inhibition is -2% and the Potency entry was “inactive”.

In the case of `O=C(O)Cc1cccc(-c2cc(CCCCCCc3ccc(O[C@H]4O[C@H](CO)[C@@H](O)[C@H](O)[C@@H]4O)c(-c4cccc(CC(=O)O)c4)c3)ccc2O[C@H]2O[C@H](CO)[C@@H](O)[C@H](O)[C@@H]2O)c1`, the activity change, negative = inhibition is -14.7% [at 0.702 µM].

Take `N#C[C@H]1C[C@H]2C[C@@H]2N1C(=O)[C@@H](N)C12CC3CC(CC(O)(C3)C1)C2`: the activity change, negative = inhibition is -17.5%.

As to `O=C(NCC1CCCCN1)c1cc(OCC(F)(F)F)ccc1OCC(F)(F)F` (stereo not given), the activity change, negative = inhibition is -8.95% and the Potency result was “inactive”.

For the compound `CCCc1nn(C)c2c(=O)[nH]c(-c3cc(S(=O)(=O)N4CCN(C)CC4)ccc3OCC)nc12`, the activity change, negative = inhibition was -6.94% and the Potency entry is “inactive”.

Take `O=C(O)c1cc(=O)[nH]c(=O)[nH]1`: the Potency result was “inactive” and the activity change, negative = inhibition was -5.5%.

Consider `C[N+]1(C)CCCC(OC(=O)C(O)(c2ccccc2)c2ccccc2)C1` (stereo not given), for which the activity change, negative = inhibition was -26.9%.

In the case of `Cc1cc(NS(=O)(=O)c2ccc(N)cc2)no1`, the Potency entry was “inactive”.

As for `COc1ccc2c(c1)c(CC(=O)OC/C=C(\C)CC/C=C(\C)CCC=C(C)C)c(C)n2C(=O)c1ccc(Cl)cc1`, the Potency entry is “inactive”.

Consider `COc1cc(NS(=O)(=O)c2ccc(N)cc2)nc(C)n1`, for which the Potency entry is “inactive”.

`CC(C(=O)O)c1ccc2c(c1)CC(=O)c1ccccc1S2` (stereo not given): the Potency entry is “inactive”.

Regarding `O=C(O)CCCCC1CCSS1` (stereo not given), the Potency entry was “inactive”.

In the case of `C[C@@H](CN1CC(=O)NC(=O)C1)N1CC(=O)NC(=O)C1`, the activity change, negative = inhibition is -20% and the Potency result is “inactive”.

Take `CCN1CCCC1CNC(=O)c1cc(S(=O)(=O)CC)c(N)cc1OC` (stereo not given): the activity change, negative = inhibition is 4.53% and -0.585%.

With `CCCCOCCOC(=O)c1cccnc1`, the Potency entry was “inactive”.

Consider `O=C(NCCO[N+](=O)[O-])c1cccnc1`, for which the Potency result was “inactive”.

In the case of `NS(=O)(=O)c1cc2c(cc1Cl)NC(C(Cl)Cl)NS2(=O)=O` (stereo not given), the activity change, negative = inhibition is -2.02% and -6.06%.

Take `CC[C@H](C)C(=O)O[C@H]1C[C@H](O)C=C2C=C[C@H](C)[C@H](CC[C@@H](O)C[C@@H](O)CC(=O)O)[C@H]21`: the Potency entry is “inactive” and the activity change, negative = inhibition is -12.2%.

Take `CCOP(=S)(OCC)Oc1ccc2c(C)c(Cl)c(=O)oc2c1`: the activity change, negative = inhibition was found to be 69.2%.

Consider `COP(=S)(OC)Oc1ccc(SC)c(C)c1`, for which the activity change, negative = inhibition was -16.5%.

As for `CCCCC(CC)COC(=O)c1ccccc1O` (stereo not given), the Potency result is “inactive”.

`CN1C(C(=O)Nc2ccccn2)=C(O)c2ccccc2S1(=O)=O`: the activity change, negative = inhibition is -89.8% and the Potency entry was “inactive”.

With `C#C[C@]1(O)CC[C@H]2[C@@H]3CCC4=CC(=O)CC[C@@H]4[C@H]3CC[C@@]21CC`, the Potency entry is “inactive”.

As to `CCCCC(CC)CN1CN(CC(CC)CCCC)CC(C)(N)C1` (stereo not given), the Potency result is “inactive”.
